Screens: PubChem, National Center for Advancing Translational Sciences (NCATS)
Only some compounds are listed: those with a hit (about 7.3% of all), similar ones and a draw of the others.
uPA surface inh: cell surface uPA generation inhibition. cell surface uPA generation assay, qHTS. Potency, µM (titrated, usually from 38.3 µM), actives largely listed as inhibitors. hit rate 0.31% among 330,000. AID 540303; active = well fitted inhibition curve with a large enough effect; inconclusive = small, poorly fitted or top-dose-only effect; inactive = no such curve, though single readings can be large or run the other way; tested in mouse RAW 264.7 cells; also: nearly all actives have a fitted effect of over 55% in size
NPC1 prom act: NPC1 promoter activation. Huh7 NPC1 promoter luciferase reporter, 24 h. Potency, µM (highest dose often 9.22 µM), actives largely listed as activators. hit rate 2.4% among 320,000. AID 485313; also: nearly all actives have a fitted effect of over 60% in size
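Compounds in DMSO were transferred onto Huh7 NPC1-luciferase reporter cells pre-incubated 2 h; after 24 h at 37 °C, Amplite reagent was dispensed and luminescence recorded 10 min later.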
SMN2 splice up: enhancers of SMN2 splice variant expression; HEK293 SMN2-luciferase splicing reporter, luminescence, 30-36 h; Potency, µM (series often up to 46.1 µM), actives largely listed as activators; hit rate 2.8% among 210,000; AID 1458; also: nearly all actives have a fitted effect of over 55% in size
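HEK293 cells carry an SMN2 minigene-luciferase reporter in which exon 7 inclusion puts luciferase in frame. Cells were seeded at 2000 cells/well, attached for 10-12 hours, then exposed to compounds for 30-36 hours at 37C before ONE-Glo luminescence.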
FLuc modulator: inhibits or activates purified firefly luciferase, miR-21 counter-screen | Potency, µM (titrated, usually from 57.5 µM), most hits filed as inhibitors | AID 588342 | purified FLuc, Km substrates, luminescence inhibition | hit rate 6.9% among 360,000; also: nearly all actives have a fitted effect of over 55% in size
Target sequence (P08659 whole entry, looked up): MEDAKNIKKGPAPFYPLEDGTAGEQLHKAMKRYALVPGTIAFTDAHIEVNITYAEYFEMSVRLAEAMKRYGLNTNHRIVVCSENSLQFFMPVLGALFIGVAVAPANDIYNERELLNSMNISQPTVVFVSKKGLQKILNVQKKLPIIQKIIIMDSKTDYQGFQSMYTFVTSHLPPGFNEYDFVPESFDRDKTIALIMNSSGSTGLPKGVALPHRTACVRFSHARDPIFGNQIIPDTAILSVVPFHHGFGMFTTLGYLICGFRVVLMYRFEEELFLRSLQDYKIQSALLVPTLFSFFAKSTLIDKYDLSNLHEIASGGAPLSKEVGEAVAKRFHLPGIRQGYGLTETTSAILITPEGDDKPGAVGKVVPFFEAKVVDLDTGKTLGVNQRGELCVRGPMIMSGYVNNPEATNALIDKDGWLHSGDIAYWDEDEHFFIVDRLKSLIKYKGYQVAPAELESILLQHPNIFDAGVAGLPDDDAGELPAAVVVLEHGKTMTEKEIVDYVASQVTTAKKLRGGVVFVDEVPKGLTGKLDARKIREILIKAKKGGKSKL
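Biochemical qHTS of compounds, final roughly 60 µM downward over six points, against 10 nM purified firefly luciferase using Km concentrations of substrates (10 uM D-luciferin, 10 uM ATP) in Tris acetate pH 7.5 buffer; luminescence output.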
Rab9 promoter act: activates the Rab9 promoter | Huh7 Rab9 promoter-luciferase reporter, luminescence, 24 h | Potency, µM (top dose mostly 9.22 µM), hits mostly activators | hit rate 2.8% among 320,000; also: nearly all actives have a fitted effect of over 60% in size
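Cells were plated at 1500 per well in reduced-serum medium with 10% FBS and left 2 h. Compound in DMSO was then added for 24 h at 37 °C. Reporter signal was read by luminescence after 10 min with luciferase detection reagent.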
ELG1 genotoxic: genotoxicity induction in ELG1-luciferase HEK293T cells. AID 504466. HEK293T ELG1-luciferase reporter, luminescence, 16 h. hit rate 1.3% among 330,000. Potency, µM (top dose mostly 46 µM), usual class: activators; also: nearly all actives have a fitted effect of over 60% in size
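HEK293T cells expressing luciferase-tagged ELG1 were treated with compound or DMSO for 16 hr at 37°C. Luciferase activity was then read after 30 min with ONE-Glo at room temperature; rising signal flags genetic stress.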
A number is an active result; – = inactive; ? = inconclusive; · = no result shown; [ ] = remark or other dose. Unless noted, calls follow the shape of the dose curve; as a rule, active = well fitted curve in the direction sought with a large enough effect; inconclusive = small, poorly fitted or top-dose-only effect, or another doubt; inactive = no such curve, though single readings can be large; an effect the other way counts as inactive or inconclusive.

SMILES	uPA surface inh	NPC1 prom act	SMN2 splice up	FLuc modulator	Rab9 promoter act	ELG1 genotoxic
CC(C)Oc1ccc(CNC(=O)C2CCN(c3nc4ccccc4nc3C(F)(F)F)CC2)cc1	·	·	·	–	·	·
O=C(NCCc1ccc(Cl)cc1)c1ccc2c(c1)N(Cc1ccc(F)cc1Cl)C(=O)CS2	·	·	–	–	·	·
CC(=O)Nc1ccc(C(=O)OCc2ccccc2Br)cc1	–	–	–	?	?	–
CC(C)NC(=O)N1CC[C@@]2(CCCN(C(=O)c3cnccn3)C2)C1	·	·	–	·	·	·
Fc1ccc(-c2nnn(Cc3nc4ccccc4s3)n2)cc1	–	–	–	?	–	?
CC1(C)OC(=O)C(=Cc2ccc(-c3ccc(S(N)(=O)=O)cc3)o2)C(=O)O1	–	–	–	11µM	–	?
O=C1/C(=C/c2ccc([N+](=O)[O-])cc2)Oc2cc(O)ccc21	–	–	·	4.8µM	–	–
CC(C)(C)c1ccc(S(=O)(=O)NCc2ccc3c(c2)CCN3C(=O)c2ccccc2)cc1	·	·	·	–	·	·
N#Cc1cccc(NC(=O)N2CCCC3(CCN(C(=O)c4cccc(F)c4)CC3)C2)c1	·	·	–	·	·	·
CC(C)N1C(=O)S/C(=C/c2ccc3c(c2)n(C)c(=O)n3C)C1=O	–	–	–	?	–	–
Cc1ccc(SCn2nnc3ccccc3c2=O)c(C)c1	–	?	16µM	19µM	2.5µM	?
COc1ccc(CN(C(=O)Cn2nnc(-c3ccc(C)o3)n2)C(C(=O)NCC2CCCO2)c2ccco2)cc1 (configuration not stated)	–	?	·	0.19µM	?	?
O=C(CSc1nnc(-c2cccs2)o1)OCc1ccccc1	–	–	–	–	–	–
COc1ccc(OC)c(S(=O)(=O)NCc2ccc3c(c2)CCN3C(=O)c2cccc(C)c2)c1	·	·	·	–	·	·
CCOc1ccccc1N1CCN(C(=O)c2cc(S(=O)(=O)N(C)C)ccc2N2CCCC2)CC1	?	–	·	–	–	–
COCCN1C(=O)/C(=C/c2ccc(N3CCCC3)cc2C)SC1=S	–	–	·	4.8µM	–	–
COc1cc(/C=N/N(c2ccccc2)c2ccccc2)ccc1O	–	–	·	19µM	–	–
Cc1ccn2cc(CC(=O)O)nc2c1	–	–	·	–	–	–
CC(=O)c1ccc(N2CCN(C(=O)c3cc4ccc5cccnc5c4[nH]3)CC2)cc1	·	·	·	–	·	·
CCc1cccc(C)c1NC(=O)Nc1csc2c1CCCC2	·	·	–	–	·	·
Cc1csc(NC(=O)c2ccc(OCC3CCCO3)cc2)n1 (configuration not stated)	–	?	1.4µM	5.4µM	0.45µM	–
O=C(N/N=C/c1cccc([N+](=O)[O-])c1O)c1cccs1	–	–	–	13.5µM	–	–
CCCCCSc1nc2sc3c(c2c(=O)n1-c1ccc(OC)cc1)CCN(C(C)=O)C3	·	·	–	–	·	·
O=C(N/N=C/c1cn(-c2ccccc2)nc1-c1cccnc1)c1cccnc1	–	–	–	?	–	–
Cc1nnc(SCc2ccc3c(c2)OCO3)s1	–	–	–	?	?	20.6µM
SMILES	uPA surface inh	NPC1 prom act	SMN2 splice up	FLuc modulator	Rab9 promoter act	ELG1 genotoxic
CN(C)c1ccc(C#Cc2ccc3cc(CCCO)oc(=O)c3c2)cc1	–	2.8µM	·	1.7µM	–	?
COc1ccc(N2CC(NC(=O)N3CCN(C(=O)c4ccco4)CC3)CC2=O)cc1OC (configuration not stated)	–	–	·	–	–	–
O=c1c2ccccc2nnn1CSc1ccccc1F	–	1.3µM	10µM	2.7µM	0.89µM	?
CC(C)C(=O)Nc1ccc2nn(-c3ccc(F)cc3)nc2c1	–	0.11µM	·	0.85µM	0.089µM	?
O=C(N/N=C/c1cccs1)c1[nH]ncc1Br	–	3.5µM	·	21µM	4µM	16µM
Cc1cc(N2CCC(C)CC2)n2nc(C)c(-c3ccccc3)c2n1	–	–	–	–	–	–
CC(C)C(OC(=O)c1cc2c(s1)CCCCC2)C(=O)NC(N)=O (configuration not stated)	–	–	–	?	–	–
Cc1[nH]nc(N)c1N=Nc1ccc(Br)cc1	·	–	–	?	–	–
CCN1CCN(C(c2ccccc2Cl)c2c(O)cc(C)n(CCOC)c2=O)CC1 (configuration not stated)	·	·	·	–	·	·
O=C(CCl)N1CCN(S(=O)(=O)c2ccc3c(c2)CCC3)CC1	1µM	–	·	–	–	–
Cc1ccc(-n2sc3ccccc3c2=O)cc1S(=O)(=O)N1CCCCC1	?	–	–	19µM	–	–
O=C(Nc1nc2ccccc2[nH]1)c1cc(F)cc(F)c1	–	1.8µM	·	2.7µM	0.63µM	?
O=C(N/N=C/C(Cl)=C\c1ccccc1)c1cccs1	–	2.5µM	·	2.7µM	2µM	?
Clc1ccc(-c2nc(C3CCCCC3)no2)cc1	–	3.2µM	?	4.8µM	3.2µM	–
COc1cc(/C=N/NC(=O)c2ccc3c(c2)OCO3)ccc1O	?	–	·	17µM	–	?
